# Hits are enriched below; roughly 7.3% of the tested compounds scored in any of these assays.
# KinaseGlo FLuc = Kinase-Glo luciferase inhibition (counter-screen). Q27757. Kinase-Glo luciferase, ATP luminescence, 8 min. Potency, µM (titrated, usually from 38.3 µM), inactives show at the top dose activity change, negative = inhibition, most hits filed as inhibitors. 200,000 compounds, 0.28% hits. AID 1379; note: % is set by controls: 0 for no effect and ±100 for the full control effect; nearly all actives have a fitted effect of over 60% in size
#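 Compounds were added to a substrate mix at pH 7.2 (50 mM imidazole, 10 uM ATP, within the enzyme's linear range), followed by Kinase-Glo detection reagent; luminescence was measured after 8 minutes at ambient temperature.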
# NPC1 prom act = activates the NPC1 promoter. Potency, µM (titrated, usually from 9.22 µM), inactives show at the top dose activation, most hits filed as activators. Huh7 NPC1 promoter luciferase reporter, 24 h. 320,000 compounds, 2.4% hits; note: % of control where 0% means no effect; nearly all actives have a fitted effect of over 60% in size
#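 Luminescence from an NPC1 promoter-driven luciferase reporter in stably transfected Huh7 cells was measured after 24 h compound treatment at 37 °C, followed by 10 min ambient incubation with luciferase detection reagent.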
# SMN2 splice enh = SMN2 splice variant enhancement; HEK293 SMN2-luciferase splicing reporter, luminescence, 30-36 h; Potency, µM (series often up to 46.1 µM), inactives show at the top dose activity change, positive = activation, actives largely listed as activators; 210,000 compounds, 2.8% hits; note: % of control where 0% means no effect; nearly all actives have a fitted effect of over 55% in size
#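 HEK293 cells carry an SMN2 minigene-luciferase reporter in which exon 7 inclusion puts luciferase in frame. Cells were seeded at 2000 cells/well, attached for 10-12 hours, then exposed to compounds for 30-36 hours at 37C before ONE-Glo luminescence.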
# FLuc modulator = inhibits or activates purified firefly luciferase, miR-21 counter-screen; P08659; purified FLuc, Km substrates, luminescence inhibition; Potency, µM (highest dose often 57.5 µM), for inactives: at the highest dose activity change, negative = inhibition, actives largely listed as inhibitors; 360,000 compounds, 6.9% hits; AID 588342;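 note: plate controls were vehicle for no effect and reference inhibitor for full effect; nearly all actives have a fitted effect of over 55% in size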
# Target sequence (P08659 whole entry, looked up): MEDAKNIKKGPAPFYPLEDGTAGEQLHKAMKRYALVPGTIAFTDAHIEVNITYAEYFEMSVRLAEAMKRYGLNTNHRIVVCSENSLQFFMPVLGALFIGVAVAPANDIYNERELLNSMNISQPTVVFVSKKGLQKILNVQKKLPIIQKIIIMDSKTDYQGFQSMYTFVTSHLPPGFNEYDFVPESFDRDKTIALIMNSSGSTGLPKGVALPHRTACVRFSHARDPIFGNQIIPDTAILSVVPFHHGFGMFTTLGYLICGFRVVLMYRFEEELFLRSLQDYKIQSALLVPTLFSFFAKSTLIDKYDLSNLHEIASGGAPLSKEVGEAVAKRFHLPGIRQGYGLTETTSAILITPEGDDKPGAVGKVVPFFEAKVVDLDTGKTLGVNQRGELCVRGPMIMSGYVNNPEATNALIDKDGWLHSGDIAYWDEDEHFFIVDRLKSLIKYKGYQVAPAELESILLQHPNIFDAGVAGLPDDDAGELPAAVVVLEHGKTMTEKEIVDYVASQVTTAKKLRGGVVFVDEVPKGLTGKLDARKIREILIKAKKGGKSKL
#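 Purified P. pyralis luciferase, 10 nM final, with Km-level 10 uM D-luciferin and 10 uM ATP in 50 mM Tris acetate pH 7.5, 10 mM Mg acetate, 0.01% Tween-20, 0.05% BSA; 6-point qHTS titration about 60 µM downward; luminescence read.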
# ELG1 genotox = inducers of genotoxicity in HEK293T ELG1-luciferase cells; HEK293T ELG1-luciferase reporter, luminescence, 16 h; 330,000 compounds, 1.3% hits; Potency, µM (titrated, usually from 46 µM), for the others: at the top dose activity change, positive = activation, hits mostly activators; note: % of control where 0% means no effect; nearly all actives have a fitted effect of over 60% in size
#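 Genotoxicity was scored as increased ELG1-luciferase reporter signal, measured by ONE-Glo luminescence (30 min, room temperature). Compound or vehicle exposure of the HEK293T reporter cells lasted 16 hr at 37°C.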
# Rab9 prom act = activators of Rab9 promoter. Potency, µM (doses to about 9.22 µM), inactives show at the top dose activation, negative = inhibition, usual class: activators. Huh7 Rab9 promoter-luciferase reporter, luminescence, 24 h. 320,000 compounds, 2.8% hits. AID 485297; note: % of control where 0% means no effect; nearly all actives have a fitted effect of over 60% in size
#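 Stable Rab9-luc Huh7, 1500 cells/well, 2 h settle; cmpd in DMSO, 24 h, 37 °C/5% CO2; luciferase reagent 10 min RT; luminescence.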
# An asterisk follows results filed as active; ? = inconclusive; nt = no result given; [ ] = dose if it differs, or a comment. Calls come from the whole dose curve; as a rule, active = well fitted curve in the direction sought with a large enough effect; inconclusive = small, poorly fitted or top-dose-only effect, or another doubt; inactive = no such curve, though single readings can be large; an effect the other way counts as inactive or inconclusive. Potency is the fitted concentration of half-maximal effect.
SMILES,KinaseGlo FLuc,NPC1 prom act,SMN2 splice enh,FLuc modulator,ELG1 genotox,Rab9 prom act
CCOc1cc(/C=N/NC(=O)CSc2nnc(C)s2)ccc1OCc1ccccc1Cl,1%,0%,8%,1%,0%,2%
COc1ccc(-c2c(C(=O)O)c(-c3ccccc3)cn2C)cc1,nt,19%,nt,-1%,8%,26%
COc1ccc(N2C(=O)c3ccccc3NC2c2ccccc2O)cc1 (stereo not given),nt,1.4µM*,nt,-19%,?,1.3µM*
O=C1c2ccccc2CN1CCNC(=S)NC1CCCCC1,nt,13%,nt,-5%,18%,7%
O=C(NCC1CC1(Cl)Cl)Nc1ccc(Cl)c(Cl)c1 (stereo not given),nt,?,nt,17µM*,-4%,?
CN(CCc1ccccc1)C(=O)c1cc(COc2ccc(F)cc2Cl)on1,nt,2%,nt,?,10%,19%
CC(=O)c1ccc(Nc2ccc(-c3ccccc3C)nn2)cc1,-5%,?,11µM*,9.5µM*,?,1.6µM*
O=C(N/N=C/c1ccc2nccnc2c1)c1ccccc1O,nt,?,nt,0.27µM*,3%,?
CCOC(=O)c1cccc(NC(=O)C2CCN(S(=O)(=O)c3cn(C)cn3)CC2)c1,nt,nt,nt,-12%,nt,nt
Cc1cc2nc(-c3ccccn3)c(-c3ccccn3)nc2cc1C,nt,?,nt,4.8µM*,?,14%
C#CCN1C(=O)S/C(=C/c2cc(C)n(CC)c2C)C1=O,nt,2.8µM*,nt,2.1µM*,?,1.6µM*
COc1ccc(CNC(=O)Cn2ccc3cc(S(=O)(=O)N4CCCCC4)ccc32)cc1OC,nt,nt,nt,3%,nt,nt
COc1ccc(C(CNC(=O)c2oc3ccccc3c2C)N2CCCC2)cc1 (stereo not given),nt,-3%,nt,21µM*,-1%,-9%
O=C(CCSCCc1ccccn1)Nc1c(F)cc(F)cc1Br,-2%,-4%,4%[1.84 µM],9%,-2%,-4%
Fc1ccc(CSc2ncnc3ccccc23)cc1,-1%,-2%,-11%,-17%,-11%,-2%
COc1ccc(NC(=O)c2c(NCc3sccc3C)sc3c2CCCCC3)c(OC)c1,nt,nt,nt,-17%,nt,nt
CSCCCN1CCC(n2nccc2NC(=O)CCCc2ccccc2)CC1,nt,0%,nt,0%,-4%,0%
COC(=O)C(C)Oc1ccc(-c2nccc(-c3cccs3)n2)cc1 (stereo not given),4%,18%,?,17µM*,11%,24%
CC(=O)NNc1nc2ccccc2s1,-2%,1%,-24%,3%,-1%,4%
COc1ccccc1CNC(=O)c1ccc2c(c1)CCN2S(=O)(=O)c1ccccc1,nt,nt,1%,-6%,nt,nt
Cc1ccc(NC(=O)c2c(C)nn(-c3ccccc3)c2Cl)cc1,1%,12%,28%,15µM*,9%,24%
CCOc1ccc(N(CC(=O)Nc2ccc(C)c(C)c2)S(=O)(=O)c2c(C)noc2C)cc1,0%,-9%,-47%,1%,-5%,0%
COc1ccc(OC)c(NC(=O)c2ccccc2NC(=O)c2ccco2)c1,nt,7%,nt,?,-6%,0%
O=C(/C=C/c1ccc([N+](=O)[O-])cc1)/C=C/c1ccco1,nt,-5%,nt,4.3µM*,0%,2%
CCCOc1ccc(-c2nc(-c3ccc([N+](=O)[O-])cc3)cs2)cc1,nt,-2%,nt,?,-1%,?
CN1CCN(c2ccc(-c3cc(O)c4ncccc4c3)cc2)CC1,nt,12%,nt,6µM*,nt,?
COc1ccc(Nc2nnc(-c3ccc(C)c(S(=O)(=O)N4CCN(C)CC4)c3)c3ccccc23)cc1,nt,nt,0%,17µM*,nt,nt
O=c1oc2cc(O)ccc2cc1-c1nnc(Nc2ccccc2F)s1,nt,nt,4µM*,2.4µM*,nt,nt
COc1cc(C(=O)Nc2cc(-c3nc4cc(C)ccc4o3)ccc2C)cc(OC)c1OC,-8%,?,?,0.27µM*,?,?
COc1ccc2nc(Nc3ccccc3OC)sc2c1,11µM*,1.1µM*,2.8µM*,0.48µM*,?,0.35µM*

# Compound activity (PubChem)
